Experimental data published in PubChem BioAssay (NCATS).
Results filed as inconclusive are left out. Values without a mark were called inactive. Calls of active or inactive are those of the source. Calls follow the shape of the dose curve; as a rule, active = well fitted inhibition curve with a large enough effect; inconclusive = small, poorly fitted or top-dose-only effect; inactive = flat fitted curve, though single readings scatter.

Assay: qHTS to identify inhibitors of the type 1 interferon - major histocompatibility complex class I in skeletal muscle: primary screen against the NCATS Pharmaceutical Collection (AID 1347407)
Conditions: human skeletal muscle cells, IFN-b-induced MHC-I HiBiT luminescence, 24 h; series mostly up to 92.2 µM
Source text: Assay Submitter (PI): Travis B. Kinder Ph.D. & James Inglese Ph.D.
Assay Development and Screening Technology Laboratory (ADST)
National Center for Advancing Translational Sciences (NCATS), Rockville, MD
National Institute of Health (NIH), Bethesda, Maryland
Idiopathic inflammatory myopathies, collectively referred to as myositis, are a group of rare autoimmune diseases characterized by skeletal muscle inflammation, weakness, and usually accompanied by systemic pathologies of the skin, lungs, or vasculature. Current immunosuppressive therapies and glucocorticoids are often not curative and are accompanied by harsh side effects, especially in children with juvenile myositis. We initiated a drug repurposing and development program to identify more targeted, less toxic therapeutics to treat myositis. Although its cause is not known, muscle from a subset of patients have an abundance of the inflammatory type 1 interferon (IFN) and a down-stream product major histocompatibility complex class I (MHC class I), which are both thought to contribute to damage and weakness. We conducted quantitative high throughput screening on 6,576 compounds (4,679 unique) through a series of cell-based assays to identify those that inhibit the IFN-stimulated expression of MHC class I in muscle precursor cells (myoblasts). The compound identification and evaluation strategy utilized a primary screen with reporter-tagged MHC class I in genome-engineered myoblasts, ATP content counter screen for viability, HLA-ABC immunofluorescence secondary screen, and HLA-B RT-qPCR tertiary screen.
The primary screen utilized CRISPR/Cas9 genome-engineering of immortalized human myoblasts, C25cl48, where a pro-luminescent reporter HiBit was fused to the C-terminus of endogenous MHC class I allele HLA-B*08:01 (HLA-B HiBit myoblasts). HiBit is an 11 amino acid fragment of NanoLuc luminescent reporter (Promega Corporation), and when complexed to the larger LgBit fragment, the reconstituted enzyme produces light in the presence of furimazine substrate (Schwinn et al., 2018). Briefly, HLA-B HiBit myoblasts were plated into 1536-well plates, treated with 4.0 ng/ml human IFN-beta and 2,816 compounds from the NCATS Pharmaceutical Collection (NPC) that contains all drugs approved in the US, EU, and Japan (Huang et al., 2011) in an 8-point, 1:5 titration with a high final concentration of 46 uM. After 24 hrs of treatment, cells were assayed by Nano-Glo HiBiT Lytic Detection System (Promega) and luminescence measured by a ViewLux 1430 Ultra HTS (Perkin Elmer).
Huang R, Southall N, Wang Y, Yasgar A, Shinn P, Jadhav A, Nguyen D-T, Austin CP. 2011. The NCGC pharmaceutical collection: a comprehensive resource of clinically approved drugs enabling repurposing and chemical genomics. Sci Transl Med 3:80ps16. doi:10.1126/scitranslmed.3001862
Schwinn MK, Machleidt T, Zimmerman K, Eggers CT, Dixon AS, Hurst R, Hall MP, Encell LP, Binkowski BF, Wood K V. 2018. CRISPR-Mediated Tagging of Endogenous Proteins with a Luminescent Peptide. ACS Chem Biol 13:467-474. doi:10.1021/acschembio.7b00549
PROTOCOL TABLE (as described by Inglese et al., 2007)
SEQUENCE No. (e.g., 1, 2, 3, etc.); […] (e.g., Cells, Incubation, Reagent, etc.); VALUE; DESCRIPTION
1a; Cells; 5 uL; Use a Multidrop Combi (Thermo Scientific) to seed 350 cells/well into nine Greiner 1536 well white/solid bottom, high base, TC plates in 5 ul/well of iHSKM growth medium (GM) without dexamethasone into columns 1+2. Add metal lids with gas-exchange holes
1b; Cells; 5 uL; Use a Multidrop Combi (Thermo Scientific) to seed 350 cells/well into nine Greiner 1536 well white/solid bottom, high base, TC plates in 5 ul/well of iHSKM GM without dexamethasone + 4 ng/ml IFN-b into columns 3 - 48. Add metal lids with gas-exchange holes
2; Incubate; 1 hr; Incubate at 37 C, 5% CO2, 95% RH
[…]
% is scaled to controls: 0 for no effect and ±100 for the full control effect.

Q: Which outcome does the source give for `O=[N+]([O-])c1cc([N+](=O)[O-])c2ccccc2c1` here?
A: Its outcome is “inactive”.

Q: Which outcome does the source give for `OCCCBr` here?
A: The outcome was “inactive”.

Q: For `CCOCCOC(C)=O`, which outcome is on record?
A: The outcome was “inactive”.

Q: For `C1CCC(NC2CCCCC2)CC1`, which outcome is on record?
A: The outcome was “inactive”.

Q: For `Cc1ccc(Cl)c(O)c1`, which outcome is on record?
A: Its outcome is “inactive”.

Q: With `O=[N+]([O-])c1c(Cl)c(Cl)cc(Cl)c1Cl` as the compound, how does the outcome read?
A: The outcome was “inactive”.

Q: With `Nc1ccc([N+](=O)[O-])cc1` as the compound, how does the outcome read?
A: The outcome was “inactive”.

Q: With `C=CCC1=C(C)C(OC(=O)C2C(C=C(C)C)C2(C)C)CC1=O` (stereo not given) as the compound, how does the outcome read?
A: The outcome was “inactive”.

Q: Which outcome does the source give for `c1cc2ccc3cccc4ccc(c1)c2c34` here?
A: Its outcome is “inactive”.

Q: For `O=S(=O)(O)C(F)(F)C(F)(F)C(F)(F)C(F)(F)F`, which outcome is on record?
A: Its outcome is “inactive”.

Q: For `C=CC(=O)NCNC(=O)C=C`, which outcome is on record?
A: Its outcome is “inactive”.

Q: For `COC(=O)c1cncn1C(C)c1ccccc1` (stereo not given), which outcome is on record?
A: Its outcome is “inactive”.

Q: With `CC1=C(C(=O)O)N2C(=O)[C@@H](N)[C@H]2SC1` as the compound, how does the activity change, negative = inhibition read?
A: The activity change, negative = inhibition was -3.5% [at 19 µM].

Q: With `CCC1(CCC(C)C)C(=O)NC(=O)NC1=O` as the compound, how does the outcome read?
A: Its outcome is “inactive”.

Q: With `CC(C)NCC(O)c1ccc([N+](=O)[O-])cc1` (stereo not given) as the compound, how does the outcome read?
A: The outcome was “inactive”.

Q: With `CC1(C)CC/C(=C/c2ccc(Cl)cc2)C1(O)Cn1cncn1` (stereo not given) as the compound, how does the outcome read?
A: Its outcome is “inactive”.

Q: With `CCCCCCCCc1ccc(O)cc1` as the compound, how does the outcome read?
A: The outcome was “inactive”.

Q: For `O=C(O)COc1ccccc1`, which outcome is on record?
A: Its outcome is “inactive”.

Q: With `CC(C)(C)NC[C@H](O)c1ccc(O)cc1Cl` as the compound, how does the outcome read?
A: Its outcome is “inactive”.

Q: For `O=C(O)COc1nc(Cl)c(Cl)cc1Cl`, which outcome is on record?
A: The outcome was “inactive”.

Q: Which outcome does the source give for `CCCCOC(=O)c1ccccc1C(=O)OCc1ccccc1` here?
A: Its outcome is “inactive”.

Q: Which outcome does the source give for `CC[N+]1(CCOC(=O)C(O)(c2ccccc2)c2ccccc2)CCCCC1` here?
A: The outcome was “inactive”.

Q: Which outcome does the source give for `S=C(SSC(=S)N1CCCCC1)N1CCCCC1` here?
A: Its outcome is “inactive”.

Q: For `O=[N+]([O-])/N=C1\NCCN1Cc1ccc(Cl)nc1`, which outcome is on record?
A: The outcome was “inactive”.

Q: With `CCC(=O)O[C@@H]1C=C2CCC3C(CCC4(C)C3CC[C@@H]4OC(=O)CC)C2CC1` (stereo not given in full) as the compound, how does the outcome read?
A: The outcome was “inactive”.

Q: Which outcome does the source give for `ClC1=C(Cl)[C@]2(Cl)[C@@H]3[C@@H]4C[C@@H]([C@H]5O[C@@H]45)[C@@H]3[C@@]1(Cl)C2(Cl)Cl` here?
A: Its outcome is “inactive”.

Q: Which outcome does the source give for `Nc1c(Cl)c(Cl)c(Cl)c(Cl)c1Cl` here?
A: The outcome was “inactive”.

Q: Which outcome does the source give for `O=[N+]([O-])c1ccc([As](=O)(O)O)cc1` here?
A: The outcome was “inactive”.

Q: Which outcome does the source give for `Oc1ccc2c3c1O[C@H]1[C@@H](O)C=C[C@H]4[C@@H](C2)NCC[C@@]341` here?
A: Its outcome is “inactive”.

Q: Which outcome does the source give for `CC(O)CN1CCN(CC(=O)[O-])CCN(CC(=O)[O-])CCN(CC(=O)[O-])CC1.[Gd+3]` (stereo not given) here?
A: Its outcome is “inactive”.

Q: Which outcome does the source give for `CCOP(=O)(NC(C)C)Oc1ccc(SC)c(C)c1` (stereo not given) here?
A: The outcome was “inactive”.

Q: With `CC(C)(C)C(O)C(Oc1ccc(Cl)cc1)n1cncn1` (stereo not given) as the compound, how does the outcome read?
A: The outcome was “inactive”.

Q: Which outcome does the source give for `O=C(Nc1ccccc1-c1ccc(Cl)cc1)c1cccnc1Cl` here?
A: Its outcome is “inactive”.

Q: With `COCCOCCO` as the compound, how does the outcome read?
A: Its outcome is “inactive”.

Q: With `O=C1C(I)=CC(=C(c2cc(I)c(O)c(I)c2)c2ccccc2C(=O)O)C=C1I` as the compound, how does the outcome read?
A: The outcome was “inactive”.

Q: Which outcome does the source give for `O=S(=O)(O)C(F)(F)C(F)(F)C(F)(F)C(F)(F)C(F)(F)C(F)(F)C(F)(F)C(F)(F)F` here?
A: Its outcome is “inactive”.

Q: With `O=[N+]([O-])c1c2ccccc2cc2ccccc12` as the compound, how does the outcome read?
A: The outcome was “inactive”.

Q: With `COc1nn(CSP(=S)(OC)OC)c(=O)s1` as the compound, how does the outcome read?
A: The outcome was “inactive”.

Q: Which outcome does the source give for `CC(Cc1ccc(O)cc1)NCC(O)c1cc(O)cc(O)c1` (stereo not given) here?
A: The outcome was “inactive”.

Q: Which outcome does the source give for `O=C(O)c1cc(Oc2ccc(C(F)(F)F)cc2Cl)ccc1[N+](=O)[O-]` here?
A: Its outcome is “inactive”.
